Shown are actives, neighbours in structure and some others; about 1.6% of the full set was active somewhere.
KCNQ2 block: rat KCNQ2 potassium channel inhibitors, primary screen, cell-based, CHO-K1, FluxOR thallium flux, B-score; Potassium voltage-gated channel subfamily KQT member 2 (Rattus norvegicus), O88943; 20 min; hits give low values; B-score at 10 µM; 310,000 tested, 1.1% active; AID 2156, 2009;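 active = fluorescence ratio B-score at most minus 3 library SDs, with starting brightness B-score within 2 library SDs, cut at about -5.5 in these data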
Target sequence (O88943 whole entry, looked up): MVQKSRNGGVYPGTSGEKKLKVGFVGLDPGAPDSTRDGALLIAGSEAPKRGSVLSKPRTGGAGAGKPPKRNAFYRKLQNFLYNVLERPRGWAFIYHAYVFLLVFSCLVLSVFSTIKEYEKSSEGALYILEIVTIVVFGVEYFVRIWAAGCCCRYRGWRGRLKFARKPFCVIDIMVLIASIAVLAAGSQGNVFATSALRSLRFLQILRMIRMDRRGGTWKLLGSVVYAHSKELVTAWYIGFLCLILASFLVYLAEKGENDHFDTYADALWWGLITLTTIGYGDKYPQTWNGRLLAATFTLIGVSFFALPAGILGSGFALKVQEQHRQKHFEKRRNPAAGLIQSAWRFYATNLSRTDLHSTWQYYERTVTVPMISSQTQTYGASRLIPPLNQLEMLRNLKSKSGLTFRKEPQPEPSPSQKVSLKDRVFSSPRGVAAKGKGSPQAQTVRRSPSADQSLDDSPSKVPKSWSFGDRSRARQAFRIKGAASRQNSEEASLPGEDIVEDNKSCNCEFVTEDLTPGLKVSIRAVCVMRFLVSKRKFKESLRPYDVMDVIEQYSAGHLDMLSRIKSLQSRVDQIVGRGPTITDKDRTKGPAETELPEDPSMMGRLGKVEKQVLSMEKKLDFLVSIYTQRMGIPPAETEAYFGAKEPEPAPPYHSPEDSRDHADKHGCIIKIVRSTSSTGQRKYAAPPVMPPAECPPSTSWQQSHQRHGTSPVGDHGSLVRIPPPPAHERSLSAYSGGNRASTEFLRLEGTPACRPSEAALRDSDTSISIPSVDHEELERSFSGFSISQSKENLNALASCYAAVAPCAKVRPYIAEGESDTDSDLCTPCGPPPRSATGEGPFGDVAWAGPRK
KCNQ2 enhance: potentiators of rat KCNQ2 potassium channel; Potassium voltage-gated channel subfamily KQT member 2 (Rattus norvegicus), O88943; CHO-K1 KCNQ2, FluxOR thallium flux fluorescence; hits give high values; B-score at 10 µM; 310,000 tested, 0.54% active; AID 2239, 2010;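 active = fluorescence ratio B-score at least 3 SD of library B-scores, with initial fluorescence B-score within 3 of them, cut at about 5.3 in these data; same plate scores as AID 2156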;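 note: B-score of peak minus minimum over baseline fluorescence ratio after K+ and Tl+ stimulus; positive B-score means potentiation of KCNQ2 with more thallium influx and brighter signal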
The depositor's hits bear a star.

Screening O=C1CSC(c2ccccc2F)N1CCN1CCCCC1 (centres undefined) returned KCNQ2 block inactive and KCNQ2 enhance 0.16.
For CC(C)c1nc(N2CCN(C(=O)c3ccccc3)CC2)c(C#N)c2c1COC(C)(C)C2 the results were KCNQ2 block inactive.
For Cc1ccccc1NS(=O)(=O)c1ccc(C(=O)N2CCN(c3ccccn3)CC2)cc1 the results were KCNQ2 block inactive and KCNQ2 enhance 1.47.
`CCc1cc(SC#N)cc(C)c1N` gave KCNQ2 block inactive.
For Cc1ccccc1Cn1ccc(-c2ccc3c(c2)OCO3)n1 the results were KCNQ2 block -6.74* and KCNQ2 enhance -6.74.
Screening O=c1cc(-c2ccccc2)nc2nc(COc3ccccc3)[nH]n12 returned KCNQ2 block inactive and KCNQ2 enhance 0.46.
`Cc1ccc(-c2nn(-c3ccccc3)cc2C2SCC(=O)N2Cc2ccccc2)o1` (centres undefined) gave KCNQ2 block inactive.
Clc1ccccc1Cn1c(/C=C/c2ccco2)nc2ccccc21 was read as KCNQ2 block -7.05* and KCNQ2 enhance -7.05.
`O=C(NCCOC12CC3CC(CC(C3)C1)C2)c1cccc(Br)c1` gave KCNQ2 block -7.21* and KCNQ2 enhance -7.21.
Screening COc1ccc([N+](=O)[O-])cc1NC(=O)C(C)OC(=O)C1CC(=O)N(Cc2ccco2)C1 (centres undefined) returned KCNQ2 block inactive.
Cc1cc(Nc2ccccc2)c2c([N+](=O)[O-])ccc(C)c2n1 was read as KCNQ2 block -7.35* and KCNQ2 enhance -7.35.
For CCn1c2ccccc2c2cc(NC(=O)CSc3nnnn3-c3ccccc3)ccc21 the results were KCNQ2 block inactive and KCNQ2 enhance 0.26.
Screening CCOC(=O)C1=C(C)N=c2s/c(=C\c3ccc(O)c([N+](=O)[O-])c3)c(=O)n2C1c1ccccc1OC (centres undefined) returned KCNQ2 block -7.19* and KCNQ2 enhance -7.19.
For CC1CCCN(C(=O)c2ccc(-c3ccccc3Cl)o2)C1 (centres undefined) the results were KCNQ2 block -7.4* and KCNQ2 enhance -7.4.
Cc1nn(-c2nc3ccccc3[nH]2)c(=O)c2ccccc12 was read as KCNQ2 block inactive and KCNQ2 enhance 0.39.
For Cc1ccc(S(=O)(=O)N(CC(=O)NCc2ccccn2)c2ccc(Cl)cc2)cc1 the results were KCNQ2 block inactive and KCNQ2 enhance 0.48.
CCOc1cc(N2CCOCC2)c(OCC)cc1NC(=O)C1CCCC1 was read as KCNQ2 block inactive and KCNQ2 enhance 4.23.
Screening Cc1ccc(-c2ccc(C(=O)Nc3ccccc3)o2)c2ccccc12 returned KCNQ2 block -5.71* and KCNQ2 enhance -5.71.
Screening COc1cccc(CN(Cc2ccco2)C(c2ccc(F)cc2)c2nnnn2C(C)(C)C)c1 (centres undefined) returned KCNQ2 block -6.06* and KCNQ2 enhance -6.06.
`CCc1cccc(C)c1NC(=O)COC(=O)C1CCN(S(=O)(=O)c2ccccc2)CC1` gave KCNQ2 block inactive and KCNQ2 enhance 1.87.
COc1ccc(Cc2n[nH]c(=O)c3ccccc23)cc1OC was read as KCNQ2 block inactive and KCNQ2 enhance 0.22.
Screening Cc1cccc2[nH]c3c(N4CCC5(CC4)OCCO5)ncnc3c12 returned KCNQ2 block inactive.
For CCc1nc(SCC(=O)N2CCCC2)c2c(=O)n(C)c(=O)n(C)c2n1 the results were KCNQ2 block inactive and KCNQ2 enhance 0.95.
Screening Cc1nc(N2CCCCC2)c2c(-c3cccs3)csc2n1 returned KCNQ2 block -8.24* and KCNQ2 enhance -8.24.
Screening COC(=O)CSc1nc2ccc(N)cc2s1 returned KCNQ2 block inactive.
`c1ccc(C2CC(c3ccccc3)C(c3ccccc3)N2)cc1` (centres undefined) gave KCNQ2 block inactive.
For Cc1ccc(-c2nnc(SCC#CCOC(=O)c3cccs3)o2)cc1 the results were KCNQ2 block inactive.
Screening CC(=O)N/C(=C\c1ccc2c(c1)OCO2)C(=O)NC(C(=O)O)c1ccccc1 (centres undefined) returned KCNQ2 block inactive.
CCOC(=O)c1cc2sccc2n1CC(=O)Nc1ccc(OC)c(OC)c1 was read as KCNQ2 block inactive.
`CCc1ccc(NC(=O)COc2ccc(F)cc2C(=O)c2cnn(-c3ccccc3)c2)cc1` gave KCNQ2 block inactive.
Screening COCCCNC(=S)N1CCN(c2nc(-c3ccccc3)cs2)CC1 returned KCNQ2 block inactive and KCNQ2 enhance 0.5.
Screening CC(=O)N1C(=O)NC(c2ccccc2)=C([N+](=O)[O-])C1c1ccccc1 (centres undefined) returned KCNQ2 block inactive and KCNQ2 enhance 0.44.
`COc1cccc(NC(=O)CN(C)C(=O)Cn2[nH]c(=O)c3ccccc3c2=O)c1` gave KCNQ2 block inactive.
For CCOc1ccc(OCc2ccc(C(=O)N3CCc4ccccc4C3)o2)cc1 the results were KCNQ2 block -6.1* and KCNQ2 enhance -6.1.
`CCOC(=O)N1CCN(CCC(=O)Nc2ccc(C)cc2)CC1` gave KCNQ2 block inactive and KCNQ2 enhance 1.16.
CN(C)c1ccnc2sc3c(=O)n(-c4ccccc4)cnc3c12 was read as KCNQ2 block inactive and KCNQ2 enhance 1.35.
Screening Cc1ccc(Sc2c(C)nn(C(=O)CNS(=O)(=O)c3ccc(F)cc3)c2C)cc1 returned KCNQ2 block inactive and KCNQ2 enhance 0.03.
Cc1ccc(-n2nnnc2SCC(=O)NC2CCCc3ccccc32)c(C)c1 (centres undefined) was read as KCNQ2 block -6.48* and KCNQ2 enhance -6.48.
Screening O=C1CCCC/C1=C\Nc1ccc(Cl)cn1 returned KCNQ2 block inactive and KCNQ2 enhance 1.41.
Screening CCN(CC)c1nc(C)c2c(c1C#N)CC(C)(C)OC2 returned KCNQ2 block -6.69* and KCNQ2 enhance -6.69.
For COc1ccccc1Nc1cc(C(=O)N2CCc3ccccc3C2)c2ccccc2n1 the results were KCNQ2 block -6.28* and KCNQ2 enhance -6.28.
`CCc1ccc(NC(=O)C2CCN(S(=O)(=O)c3ccc4c(c3)NC(=O)C(C)S4)CC2)cc1` (centres undefined) gave KCNQ2 block inactive and KCNQ2 enhance 0.62.
`COc1ccc(CNc2ccccc2)cc1Br` gave KCNQ2 block inactive.
Screening O=C(/C=C/c1cccc(F)c1)N(c1ccccn1)C1CCCCC1 returned KCNQ2 block inactive.
CC(C)CN(CC(C)C)C1=N/C(=C\c2ccco2)C(=O)N1c1ccccc1 was read as KCNQ2 block -7.36* and KCNQ2 enhance -7.36.
Screening NS(=O)(=O)c1ccc(NC(=O)CSC2CCCCC2)cc1 returned KCNQ2 block inactive.
For CCNCCC(CCC(C)C)c1ccc2c(c1)OCO2 (centres undefined) the results were KCNQ2 block inactive and KCNQ2 enhance 0.75.
Screening O=C(Nc1nncs1)C1CCCC1 returned KCNQ2 block inactive and KCNQ2 enhance 1.41.
`Cc1nc2ccccc2nc1N1CCC(C)CC1` gave KCNQ2 block inactive and KCNQ2 enhance 0.87.
`CCN(CC(=O)Nc1cc(S(=O)(=O)N2CCCCC2)ccc1Cl)Cc1ccccc1` gave KCNQ2 block -7.75* and KCNQ2 enhance -7.75.
Screening OC1(c2ccc(Br)cc2)CN(c2ccccc2)C2=[N+]1CCS2 (centres undefined) returned KCNQ2 block -6.02* and KCNQ2 enhance -6.02.
For Oc1ccc(/C=N/Nc2cc(N3CCCC3)nc(N3CCCC3)n2)cc1O the results were KCNQ2 block inactive and KCNQ2 enhance 2.49.

Compound activity (PubChem)
